Test results: the supplement of paper PMC10105736
Unmarked numbers belong to inactive results.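 Rule for the calls: active = MAPPIT score above the 99th percentile of random reference set scores in the same batch; inactive = at or below it.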

Columns and labels:
Assay in all cases: MAPPIT interaction score (arbitrary units); higher = stronger binary interaction signal, active = hit call of the paper
dimm = settings: MAPPIT configuration: N-N; pair source set: DPIM
flw = settings: pair source set: Lit-BM-16
dnd = settings: MAPPIT configuration: N-N; pair source set: screen_2
fwe = settings: MAPPIT configuration: N-C; pair source set: screen_4
fon = settings: MAPPIT configuration: N-N; pair source set: Finley_Y2H
e(y)2 = settings: MAPPIT configuration: N-N; pair source set: screen_2
eIF3f1 = settings: MAPPIT configuration: N-N; pair source set: Lit-BM-16
fz = settings: MAPPIT configuration: N-C; pair source set: Lit-BM-16
emb = settings: MAPPIT configuration: N-N; pair source set: Lit-BM-16
dre4 = settings: MAPPIT configuration: N-N; pair source set: Lit-BM-16
glob1 = settings: MAPPIT configuration: N-N; pair source set: Lit-BS-16
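Note: HEK293T cells with Epo stimulation, STAT-responsive firefly luciferase reporter, fold induction versus unstimulated cells divided by the larger fold induction of two negative controls lacking either bait or prey.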

B1: Lsm12a (protein)
chain: MAAAAASAVNAVNDCFSIGSTVVCTTCFNEEVEGEVLAFDHNTKMLILKCRSKSTEELSDIYAMNLSLCSNVQVIKECNGNFDDPQKLNLEQVKMRLRKTVERRQDYLKSKNADVSPEAQELYRAIAKQYGYNEVSWQGLNIQILNEVTISPPYRVDNVVSSSNNETSCNYIKRIIKQFFNTRPSPVPESGAAASTSSPSVSPTSSSLASGSPVPAN
B1 gave an MAPPIT interaction score (dimm) of -0.17.

B2: Nop17l (protein)
chain: MSASRSRNKQSKLCDDERLDISRDEFNRFQEAFGKEEFRKLFFDYVDEIQDPENRKIYESEITQLEKERGVEVRFIHPKPGFVIKTALDGELKCFINIASCEEIQRPKNEVATDPSSGSRGLSWSIPMAQTTSRDDFDAKNNHCKVFDVVFHPDALHLAMRNKQFRQCLIDTALDAIEREYKVSLDRANLKFPKLDYKGIPRPTVIRKMADNPTAEEQEPHPLAHMFPTKPPAPGKQEPRVLPMKTKPSPVPEFTVPRYTIKHSHDVDLSEYTDELDAKLHVTVPRSLVVEIELPLLRSTAECQLDVTSKSIYLFSERQGAKYRLKLDLPFIVDDKAGRARFDTDMRRLSITLPVVRKSIQEQAQMHETLRHFSREDSGVELHSNSESPVEEDPDGELSDSKADISETSSPSVAPANSPFLKSSVHYQLPSKFDCNVLDNVMAFVLHVPNVQPDSIEQLREQRSLHLKFATIGSGYYPTHYAFYVELSAEHEDSSIESAEAEAWDNNVVLKLCLNSQSETPASYLAGLDATELKEYPVHGQYHVKSKGKVNAKKDNAPLDVKFERNQEGHALKVTIRPGTKEEEEDKENQDQEPESDQQQQQQVQNKKPGKKQRKKNKKERSLSESACADMILQEPLAKTNELQPRATFKLPPQRKQRSYSECNDSTGRSHRGILKRFSRYGPRPSMSDSWSSIDDSSSYSCSVDASGTSLFSQSFGGIPEEDRSDAGLSESCKKTVRFNDHIMKQVFRLDSSILGQRKKNQKRRDLKLRAQQRRLSEGDSVDYEETRGSALKQEENPSRNCNDSGLDLTGAAGAHSNNNESDAKNTMMFEMDD
In the case of B2, the MAPPIT interaction score (flw; MAPPIT configuration: N-C) is reported as 3.31 and the MAPPIT interaction score (flw; MAPPIT configuration: N-N) is reported as 0.884.

B3: PrBP (protein)
chain: MGSDDQSAGDRIQKGFQINYMILRDADSGKIIWQENKDFSAPDQEHEARVPVKILDMRAVSREINFSTIESMENFRLDQKVLFKGRIMEEWFFEMGFVGANTTNTWQSTIEAAPESQMMPAKVLNGNVTIQTSFYDNETLITKSVVRLYYI
With B3 the MAPPIT interaction score (dnd) was 4.87 (active).

B4: Arl8 (protein)
chain: MLALINRILEWFKSIFWKEEMELTLVGLQFSGKTTFVNVIASGQFAEDMIPTVGFNMRKITRGNVTIKVWDIGGQPRFRSMWERYCRGVNAIVYMVDAADLDKLEASRNELHSLLDKPQLAGIPVLVLGNKRDLPGALDETGLIERMNLSSIQDREICCYSISCKEKDNIDITLQWLIQHSKSQSR
B4 showed an MAPPIT interaction score (fwe) of 3.21.

B5: Slh (protein)
chain: MLTLRERQINAIKQMLNLNSQQPKALAAEPVWKILIYDRVGQDIISPIISIKELRELGVTLHVQLHSDRDSIPDVPAIYFCLPTDENLDRIQQDFSSGLYDVYHLNFLAPITRSKIENLAAAALHAGCVANIHRVYDQYVNFISLEDDFFILKHQQSDQLSYYAINRANTRDEEMEALMDSIVDSLFALFVTLGNVPIIRCPRNSAAEMVARKLEKKLRENLWDARANLFHMDATQAGGGVFSFQRPVLLLLDRNMDLATPLHHTWSYQALVHDVLDLGLNLVYVEDETASAGARKKPKACDLDRNDRFWMTHKGSPFPTVAEAIQEELESYRNSEEEIKRLKTSMGIEGESDIAFSLVNDTTARLTNAVNSLPQLMEKKRLIDMHTKIATAILNFIKARRLDSFFEIEEKVMSKQTLDRPLLDLLRDGEFGQAEDKLRLYIIYFICAQQLPESEQERLKEALQAAGCDLTALAYVQRWKGIMNRSPSISQATQYEGGGTKTVSMFTKLVSQGSSFVMEGVKNLVVKRHNLPVTKITEQVMECRSNAETDDYLYLDPKLLKGGEVLPKNRAPFQDAVVFMVGGGNYIEYQNLVDFIKQKQTSNVQRRIIYGASTLTNARQFLKELSALGGEIQSPTATS
For B5, the MAPPIT interaction score (fon) was -0.252.

B6: Mul1 (protein)
chain: MEFLHESVALGVDLLILGLCAREYVHYKRTAKVLKAAPQYNIDGDLKSVVERQRDKKIPYAVIRGTVTPIGVPLRSSLVPSVSGVLQIVKLHEHRVTRGFAGFWTEQHKLLHESANEMPFELRNQSHGVEIVDALSAAVLDVDVVYDNYEPSNLSLFDHVFGFFSGVRQRGLQTTEEVLREGSFLTAIGELELDGDTLRMQPSNEGPLFLTTATKSTLIKRFEDAKTTTILKLVVCSTISAILVAFIAKKLYRKRKQEREEAKIRERLDTERRERRARSRPHTLSQDQLCVVCSTNPKEIILLPCGHVCLCEDCAQKISVTCPVCRGSIVSKAAAFIA
In the case of B6, the MAPPIT interaction score (e(y)2) is reported as 5.68 (active).

B7: eIF3m (protein)
chain: MTSHPVFIDLSLDEQVQELRKYFKKLGAEISSEKSNKGVEDDLHKIIGVCDVCFKDGEPSQIDGILNSIVSIMITIPLDRGENIVLAYCEKMTKAPNLPLGKVCLQSLWRLFNNLDTASPLRYHVYYHLVQVAKQCEQVLEVFSGVDQLKSQFANCPPSSEQMQKLYRLLHDVTKDTNLELSSKVMIELLGTYTADNACVAREDAMKCIVTALADPNTFLLDPLLSLKPVRFLEGDLIHDLLSIFVSEKLPAYVQFYEDHREFVNSQGLNHEQNMKKMRLLTFMQLAESSPEMTFETLTKELQINEDEVEPFVIEVLKTKLVRARLDQANQKVHISSTMHRTFGAPQWEQLRDLLQAWKENLSTVREGLTSVSSAQLDLARSQKLIH
For B7, the MAPPIT interaction score (eIF3f1) was 5.38 (active).

B8: Patj (protein)
chain: MHLSADISSALQQIEAVKKGIDESDDPKLQMQTAESLSTILGILQDPVFRTIVHVQDSLSELNAQLAQHPSMLPNDFDIDVAGNLVLSLNGGEVMYDFDEQRSSSHSHSAPGSPDKSGGVGEEPRPQSQNSKGAGVADLYATDYAQIQAIELVNDGTGLGFGIIGARNSGVIVKTILPGGVADKDGRLRSGDHILQIGDVNLHEMVSEQVAAVLRQSGTHVRLVVARPVEQSVPTPQYALEPGTAVVPTRVLVDPAELERYLISTGYPEIFGESSTASTPQTTTEDDRFVYRGETSMLIDPNIDLEELLALPETEKLQVELKKDANGLGITIAGYVCEKEELSGIFVKSVSPGSAADLSGRIRVNDRIIEVDGQSLQGYSNHQAVELLKKSGQVVNLRLERYLRGPKFEQLQQAIAANDKLPSSAPGTPSRAPMPTPVATTSSATTTPSRSITRELEEEALPAPEAFMTTPPSVTTMTTTTLSSFGAGKQLVAVRDSLDGSTKIIPTEVVPLADKTEAKNSGVITRHKYYTDPELSDDAETEIIRKWQKIVGSDVEVIVAQIKKFAVGGLGISLEGTVDVEGGREVRPHHYIRSILPDGPVGVNGVLRSGDELLEVNGERLLGMNHLEVVAILKELPLDVRMVCGRNRNSSLLPFSDDTLKKLSNNFENLLPATDRLVKAKSDGSLATAGSVADGDSVAAAAASFSKLKSRSLEPLTGLAMWSSQPQIIELVKGDRGLGFSILDYQDPLDPNDTLIVIRSLVPGGVAQLDGRLIPGDRLLFVNSINLENASLDQAVQALKGASKGVVRIGVAKPLPMTDNSLKACSNASTTSEETLDAQPSPPALPTVAPPAMPPSASMGAEPDLIPDWRN
With B8 the MAPPIT interaction score (fz) was 2.4.

B9: mbo (protein)
chain: MSLTDVLELNKTELFAKIRNGLPVVQRTQNLLDCKDDLLFAWHAKDSCLLVRNWRSSLAAKVNIQFQTLIPSSLVSLEVDRVLASNEGSLVALSGPRGVVIMELPRRWGPDGYYKDGKPVITCRTFGLDTQLFLKNPHLEVRQVRWHPHSVSDSTLLVLLNNNTIRVYNHSKLRHVWQVGPPVLRSGANNSLCDFGELAVDFDIAPAAKPRVTEPETAGNNETTLDKSNKTLVAAKSLPKQERIEWPMVVLRENGNIYILMTGVDSENTRLQGPVTITPQAHDNYGLESCALMIIPSLPPTIVIAESNGKLHHALLMEAEATEHSFNEVDDSVLIEPAEYVVHVLETVELELGISAPATGKEGGNCPIYLKRDLINELRYFAYHNAGLHAVTVSFIAELQRYLESESDEDRLELAVSASAEYILCTKFDSSETVNAVFGLALLQIPAGIVLLLGSGQVISLKLVIDAQLLVTPNENKPVDSEVSQQESGPPFVDTIKSLLQRSVNQPILADKLSSPSAQESFELLNQAIEVLREQYLKRHDLVRAAFTRHINQIQLKKEQQLQEIQDLEQERELISERAHKLAERFEEISYNQELLVRKCNALMQRANASLPNSVIAEREFSQEVIRLNKVTQSLAAGLETAKKTFNKQRYHIAQSQEDLKKNAYELPEKQHRTITEILTQLTGEIDRQITDVKRINKIVGI
B9 showed an MAPPIT interaction score (emb) of 0.0885.

B10: Ssrp (protein)
chain: MTDSLEYNDINAEVRGVLCSGRLKMTEQNIIFKNTKTGKVEQISAEDIDLINSQKFVGTWGLRVFTKGGVLHRFTGFRDSEHEKLGKFIKAAYSQEMVEKEMCVKGWNWGTARFMGSVLSFDKESKTIFEVPLSHVSQCVTGKNEVTLEFHQNDDAPVGLLEMRFHIPAVESAEEDPVDKFHQNVMSKASVISASGESIAIFREIQILTPRGRYDIKIFSTFFQLHGKTFDYKIPMDSVLRLFMLPHKDSRQMFFVLSLDPPIKQGQTRYHYLVLLFAPDEETTIELPFSEAELRDKYEGKLEKEISGPVYEVMGKVMKVLIGRKITGPGNFIGHSGTAAVGCSFKAAAGYLYPLERGFIYIHKPPLHIRFEEISSVNFARSGGSTRSFDFEVTLKNGTVHIFSSIEKEEYAKLFDYITQKKLHVSNMGKDKSGYKDVDFGDSDNENEPDAYLARLKAEAREKEEDDDDGDSDEESTDEDFKPNENESDVAEEYDSNVESDSDDDSDASGGGGDSDGAKKKKEKKSEKKEKKEKKHKEKERTKKPSKKKKDSGKPKRATTAFMLWLNDTRESIKRENPGIKVTEIAKKGGEMWKELKDKSKWEDAAAKDKQRYHDEMRNYKPEAGGDSDNEKGGKSSKKRKTEPSPSKKANTSGSGFKSKEYISDDDSTSSDDEKDNEPAKKKSKPPSDGDAKKKKAKSESEPEESEEDSNASDEDEEDEASD
Binder B10 has an MAPPIT interaction score (dre4) of 0.764.

B11: MED6 (protein)
chain: MASRQMTNDHLRLSWHDTQMMATLSPQTVMDYFCRKSNPFYDHMCNNETVRMQRLGPEHLHNMIGLEYILLHVAEPILYVIRKQHRHNPSEATPIADYYIIGGTVYKAPDLANVINSRILNTVVNLQSAFEEASSYARYHPNKGYTWDFSSNKVFSDRSKSDKKDANSAKDENSGTLFQKQRVDMLLAELLRKFPPPIPPMLQNLQQPPPAGDDLNTARNASEMNNATGPLDIKTEGVDMKPPPEKKSK
B11 was tested, and the MAPPIT interaction score (glob1) was -0.386.
